Results from PubChem BioAssay AID743363 (Broad Institute, 2014).
The source made the active and inactive calls. No rule for the calls is given here.

Experiment: interference with FL-DTB/streptavidin displacement signal, dose response, counter-screen, biochemical, dry powder samples (AID 743363)
Conditions: FL-DTB/streptavidin fluorescence displacement counter-screen, BioD coupled; series mostly up to 10 µM; activity, interference signal: at the top concentration

SMILES	activity, interference signal
CC(=O)c1ccc(N2CCN(C(=O)c3ccc4c(c3)OC(F)(F)O4)CC2)cc1	0.02% (inactive)
O=C(c1ccc2c(c1)OCO2)N1CCN(c2ccc(OC(F)(F)F)cc2)CC1	-5.37% (inactive)
CS(=O)(=O)c1ccc(N2CCN(C(=O)c3ccc4c(c3)OCO4)CC2)cc1	-0.775% (inactive)
CC(=O)c1ccc(N2CCN(C(=O)c3cc4c(cc3C)OCO4)CC2)cc1	-0.603% (inactive)
COC(=O)CCCCCCC(=O)N1CC[C@@H]2[C@@H](CO)N(C)c3ccc(-c4cccc(F)c4)cc3[C@@H]21	-5.08% (inactive)
CC(=O)c1ccc(N2CCN(C(=O)c3cc4c(cn3)OCO4)CC2)cc1	2.16% (inactive)
CC(=O)c1ccc(N2CCN(C(=O)c3ccc4ocnc4c3)CC2)cc1	3.93% (inactive)
COc1ccccc1C(=O)N1CCN(c2ccc(C(C)=O)cc2)CC1	2.61% (inactive)
COc1cccc(NC(=O)N2CC[C@@H]3[C@@H](CO)N(C)c4ccc(-c5cccc(F)c5)cc4[C@@H]32)c1	0.165% (inactive)
CN(C)S(=O)(=O)c1ccc(N2CCN(C(=O)c3ccc4c(c3)OCO4)CC2)cc1	1.79% (inactive)
CN1c2ccc(-c3ccc(F)cc3)cc2[C@H]2[C@H](CCN2C(=O)Cc2cccnc2)[C@H]1CO	4.33% [at 9 µM] (inactive)
O=C(c1ccc2c(c1)OCO2)N1CCN(c2ccc(S(=O)(=O)C(F)(F)F)cc2)CC1	-1.88% (inactive)
COc1cc(C(=O)N2CCN(c3ccc(C(C)=O)cc3)CC2)cc2c1OCO2	-2.37% (inactive)
CN1c2ccc(-c3cccc(F)c3)cc2[C@H]2[C@H](CCN2C(=O)CCCCCCN)[C@H]1CO	-2.8% (inactive)
N#Cc1ccc(N2CCN(C(=O)c3ccc4c(c3)OCO4)CC2)cc1	1.76% (inactive)
CN1c2ccc(-c3cccc(F)c3)cc2[C@H]2[C@H](CCN2C(=O)Cc2cccnc2)[C@H]1CO	-4.99% (inactive)
CC(=O)c1ccc(N2CCN(S(=O)(=O)c3ccc4c(c3)OCO4)CC2)cc1	-0.756% (inactive)
CN1c2ccc(-c3ccc(F)cc3)cc2[C@H]2[C@H](CCN2C(=O)Nc2cc(F)ccc2F)[C@H]1CO	3.51% (inactive)
CN1c2ccc(-c3cccc(F)c3)cc2[C@H]2[C@H](CCN2C(=O)Cc2ccccc2)[C@H]1CO	4.59% (inactive)
CN1c2ccc(-c3cccc(F)c3)cc2[C@H]2[C@H](CCN2C(=O)CCCCCCC(=O)O)[C@H]1CO	-0.397% (inactive)
CN1c2ccc(-c3ccc(F)cc3)cc2[C@H]2[C@H](CCN2C(=O)Cc2ccccn2)[C@H]1CO	-1.4% (inactive)
COc1ccc(C(=O)N2CCN(c3ccc(C(C)=O)cc3)CC2)cc1OC	2.26% (inactive)
COc1ccc(NC(=O)N2CC[C@@H]3[C@@H](CO)N(C)c4ccc(-c5cccc(F)c5)cc4[C@@H]32)cc1	-1.25% (inactive)
CC(=O)c1ccc(N2CCN(C(=O)c3cccc4c3OCO4)CC2)cc1	-6.09% (inactive)
CC(=O)c1ccc(NCCNC(=O)c2ccc3c(c2)OCO3)cc1	0.593% (inactive)
CC(=O)c1ccc(N2CCN(C(=O)c3ccccc3F)CC2)cc1	0.666% (inactive)
CC(C)NC(=O)N1CC[C@@H]2[C@@H](CO)N(C)c3ccc(-c4cccc(F)c4)cc3[C@@H]21	1.18% (inactive)
CC(=O)c1ccc(N2CCN(C(=O)c3ccc4snnc4c3)CC2)cc1	3.92% (inactive)
CC(=O)c1ccc(N2CCN(C(=O)c3ccc4c(c3)OCO4)CC2)cc1	1.39% (inactive)
COc1ccc(NC(=O)N2CC[C@@H]3[C@@H](CO)N(C)c4ccc(-c5ccc(F)cc5)cc4[C@@H]32)cc1	-0.042% (inactive)
